Screens (PubChem)
An excerpt weighted towards active compounds, which were near 5.7% of everything screened.
NPSR antagonist – antagonists of human neuropeptide S receptor cAMP signaling; AID 1461; Potency, µM (top dose mostly 38.3 µM), for the others: top-dose activity change, negative = inhibition, hits mostly inhibitors; Q6W5P4; 220,000 tested, 1% active; CHO-NPSR cells, cAMP TR-FRET, antagonist mode; further: nearly all actives have a fitted effect of over 50% in size
RORg inh – ROR gamma (mouse) transcription inhibition. P51450. Drosophila S2 Gal4-RORgamma UAS-luciferase reporter, 20 h. Potency, µM (top dose mostly 53.6 µM), without a hit: at the top dose activity change, negative = inhibition, actives largely listed as inhibitors. 310,000 tested, 5.4% active. AID 2551; further: nearly all actives have a fitted effect of over 60% in size
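A Gal4/UAS one-hybrid system in insect cells: metallothionein-promoter Gal4–ROR gamma fusion plus Photinus luciferase reporter. Copper sulfate 700 uM final, 20 hr ambient incubation, luminescent detection after 10 min with reagent.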
Gal4-VP16 FLuc – inhibits Gal4-VP16 luciferase reporter, ROR gamma counter-screen. Potency, µM (titrated, usually from 53.6 µM), for the others: at the highest dose activity, negative = inhibition, usual class: inhibitors. AID 2546. Drosophila S2 Gal4-VP16 UAS-luciferase, luminescence, 20 h. 310,000 tested, 3.5% active;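 further: Gal4-VP16 expression switched on by copper sulfate through the metallothionein promoter; nearly all actives have a fitted effect of over 50% in size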
B2AR arrestin – agonists driving beta-arrestin recruitment to human beta2-adrenergic receptor. P07550. beta-arrestin recruitment to beta2AR, cell-based reporter. Potency, µM (series often up to 46.1 µM), without a hit: at the highest dose activation, most hits filed as activators. 330,000 tested, 0.02% active;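 further: 0% = DMSO controls and full agonism = EC100 isoproterenol or metaproterenol; nearly all actives have a fitted effect of over 65% in size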
Target sequence (P07550 whole entry, looked up): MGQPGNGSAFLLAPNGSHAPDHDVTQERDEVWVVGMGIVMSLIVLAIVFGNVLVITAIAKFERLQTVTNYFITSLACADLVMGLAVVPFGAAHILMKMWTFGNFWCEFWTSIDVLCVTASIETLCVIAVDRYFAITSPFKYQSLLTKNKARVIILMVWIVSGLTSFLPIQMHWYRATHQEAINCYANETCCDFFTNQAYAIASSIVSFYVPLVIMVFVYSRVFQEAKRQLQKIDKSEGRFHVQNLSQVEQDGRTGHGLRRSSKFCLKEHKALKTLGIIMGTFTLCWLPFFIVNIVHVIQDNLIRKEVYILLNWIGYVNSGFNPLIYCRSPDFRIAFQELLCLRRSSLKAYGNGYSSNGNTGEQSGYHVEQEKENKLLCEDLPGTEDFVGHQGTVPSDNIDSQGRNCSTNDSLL
Starred values were filed as active, the others as inactive; ? = inconclusive; · = no result given; ! = repeats disagree; [ ] = dose if it differs, or a comment. The call rests on the fitted dose curve; in most records, active means well fitted curve in the direction sought with a large enough effect; inconclusive means small, poorly fitted or top-dose-only effect, or another doubt; inactive means no such curve, though single readings can be large; an effect the other way counts as inactive or inconclusive. Unless noted, on the % scale 0 is the no-effect control and ±100 the full control effect; potency means the concentration at half of the fitted maximal effect.

SMILES | NPSR antagonist | RORg inh | Gal4-VP16 FLuc | B2AR arrestin
Cc1ccc(-n2cc(CN(C)Cc3nccn3C)c(-c3ccc(F)cc3)n2)cc1 | 58.5% | 7.94µM* | ? | -0.7%
S=C1NC2(CCCCC2)NN1c1ccccc1 | 1.8% | ? | 1.9% | -1.5%
c1ccc(CNc2ncncc2-c2ccoc2)cc1 | · | 2.0% | -2.0% | ·
CC(C)(C)C(=O)N1CCN(c2ccc(NC(=O)c3ccc([N+](=O)[O-])o3)cc2)CC1 | · | ? | 14.1µM* | 0.2%
Cc1cc2nccc(-c3ccc(OCCCF)cc3)n2n1 | · | 8.6% | 1.5% | 0.0%
CCC(/C=C1\Sc2ccc(OC)cc2N1CCO)=C\c1sc2ccc(OC)cc2[n+]1CCO | 10µM* | 27.6% | ? | -0.6%
Cc1noc(C)c1-c1ccc2ncnc(N(C)Cc3ccco3)c2c1 | · | 12.6µM* | ? | ·
COc1ccc(-c2nnc(SCC(=O)Nc3cc(C)on3)o2)cc1 | -4.6% | 11.2µM* | ? | ?
O=C(O)c1ccc(Cl)c(S(=O)(=O)Nc2ccccc2C(=O)Nc2ccc(Cl)cc2)c1 | · | 12.2% | 2.1% | -0.2%
Cc1ccc2c(c1)[nH]c1c(N3CCN(Cc4ccccc4)CC3)ncnc12 | ? | ? | 3.16µM* | -0.2%
O=C(COc1cccc(F)c1)Nc1nc(-c2ccncc2)cs1 | · | · | · | 0.0%
CC1=[N+](C)N(c2ccccc2)C(=O)C1N=Cc1c(Cl)cccc1Cl (stereo not given) | 13.7% | -5.4% | 6.9% | 0.0%
O=C(COc1nsnc1N1CCOCC1)N/N=C/c1ccccc1O | 2.2% | 0.708µM* | 3.16µM* | -1.8%
N#C/C(=C\c1ccco1)Sc1nc2ccccc2s1 | -37.5%[46.1 µM] | -10.1% | 12.6µM* | -0.4%
COc1cc(C2CC(=O)Oc3cc(C)c(Br)c(C)c32)cc(OC)c1OC (stereo not given) | · | ? | 5.62µM* | 0.2%
CCCCS/C(N)=N/N=C/c1ccccc1O | -4.2%[46.1 µM] | 0.631µM* | 1.12µM* | 0.4%
Cc1cccc(-c2nnc(SCc3ccccc3)o2)c1 | -14.7%[46.1 µM] | 14.1µM* | -28.5% | 0.1%
CC(=O)C1=C(c2ccccc2)NC(=O)NC1c1cccs1 (stereo not given) | · | -11.9% | -9.0% | -0.8%
COc1cccc(/C=N/NC(=O)C(=O)N2CCCCCC2)c1O | · | 7.94µM* | 10µM* | -0.2%
S=C(NCc1ccco1)N/N=C/c1ccccc1Cl | -14.4% | 11.2µM* | ? | -0.5%
O=C(Nc1ccc(Oc2c(F)c(F)c(F)c(F)c2F)cc1)OC1CCN2Cc3ccccc3N=C12 (stereo not given) | 2µM* | 0.708µM* | ? | -0.3%
O=c1c2ncn([C@@H]3O[C@@H]4COP(=O)(O)O[C@H]4[C@H]3O)c2nc2[nH]c(-c3ccccc3)cn12 | · | 21.5% | -6.9% | ·
O=C1C=CC(=O)C2=C1C1c3ccccc3C2c2ccccc21 | · | 10µM* | ? | ·
CCc1nnc(N/N=C/c2ccc(N3CCC(C)CC3)c([N+](=O)[O-])c2)n1N | -4.3% | 10µM* | ? | -0.3%
C[C@@H](NC(=O)[C@@H]1Cc2ccccc2CN1C(=O)OC(C)(C)C)C(=O)NC1CCCCC1 | · | 12.5% | -26.0% | 0.5%
SMILES | NPSR antagonist | RORg inh | Gal4-VP16 FLuc | B2AR arrestin
COc1ccc(C=C2C=C(C(C)(C)C)C(=O)C(C(C)(C)C)=C2)cc1OC | · | 7.08µM* | 4.47µM* | -0.6%
CC1=NN(Cc2c(C)nn(Cc3ccccc3)c2C)C(C)(C)C1 | 0.5% | 12.6µM* | 9.1% | 0.5%
Cc1cc(C)n(-c2nc(NCc3cccnc3)c3c4c(sc3n2)COC(C)(C)C4)n1 | -13.4%[46.1 µM] | 3.98µM* | 6.31µM* | 3.7%
O=C(O)c1cccc(S(=O)(=O)Nc2cccc(S(=O)(=O)Nc3ccc(Br)cc3)c2)c1 | · | · | · | -0.5%
O=C(Cc1ccc(Cl)cc1)Nc1ccncc1 | -3.5% | ? | 2.82µM* | -0.4%
O=C(NC(=S)Nc1ccc2c(c1)OCCO2)c1cccc2ccccc12 | -26.6% | 10µM* | ? | 2.8%
COCCN(C(=S)Nc1ccc(C)cc1C)C(C)c1ccco1 (stereo not given) | -50.3% | 14.1µM* | -96.2% | -0.8%
Cc1ccc(C)c(N(C(=O)c2csnn2)C(C(=O)NC2CCCC2)c2cccnc2)c1 (stereo not given) | · | -3.2% | -8.6% | -0.2%
COc1ccc(CCN2C(=O)CC(NNc3ccc([N+](=O)[O-])cc3)C2=O)cc1OC (stereo not given) | -16.7% | 0.6% | 12.4% | -0.2%
N#C/C(=C1/CCCCCN1)c1nnc2n1CCCCC2 | -3.3%[46.1 µM] | -2.0% | 6.0% | 0.5%
CC1CN(S(=O)(=O)c2ccc(C(=O)Nc3nnc(-c4ccccn4)o3)cc2)CC(C)O1 (stereo not given) | 2.1% | ? | ? | 0.0%
COc1ccccc1C(=O)Nc1nc2ccccc2s1 | · | 0.631µM* | 1µM* | -0.8%
CCOc1ccccc1C(=O)N/N=C/c1c[nH]c2ccccc12 | -23.7% | 15.8µM* | ? | 0.0%
COc1ccc(NC(=O)CN(C)C(=O)Cc2ccc3c(c2)CCC3)cc1 | · | ? | -1.4% | -0.6%
O=C(NC(=S)Nc1nc2ccc(F)cc2s1)c1ccco1 | -14.8% | 0.794µM* | 1.78µM* | 0.1%
CN(C)CC/C=C1\c2ccccc2COc2ccc(CC(=O)O)cc21 | · | -2.6%[10 µM] | -10.3% | ·
COCCn1c(SCC(=O)Nc2cc(C)on2)nnc1C(C)C | · | -29.5% | 1.4% | 0.2%
Cc1ccc2[nH]c(CNC(=O)c3ccc(F)cc3)cc2c1 | · | 3.2% | 17.2% | -0.3%
COCC(=O)N1CCC[C@@]2(CCN(C(=O)Nc3ccc(OC)cc3)C2)C1 | · | -0.3% | 13.1% | ·
COC(=O)c1ccccc1NC(=S)NC(=O)COc1ccccc1Cl | -13.8%[46.1 µM] | 10µM* | ? | -1.0%
CC(=O)Nc1ccc(SCC(=O)c2c(N)n(Cc3ccccc3)c(=O)n(C)c2=O)cc1 | 2.7% | 21.4% | 4.0% | 0.0%
Oc1c(C(Nc2nc3ccccc3s2)c2ccco2)ccc2cccnc12 (stereo not given) | -13.3%[46.1 µM] | 2.51µM* | 5.62µM* | 0.1%
COc1cc2c(cc1OC)C(c1ccccc1)CN(C)CC2 (stereo not given) | -7.7%[46.1 µM] | -31.1% | -0.5% | ·
Nc1c[n+](N2CCOCC2)no1 | · | 11.6% | -3.0% | ·
CCCCC(=O)NC(=S)NNC(=O)CC | -4.8%[46.1 µM] | 7.94µM* | 2.3% | 0.1%
SMILES | NPSR antagonist | RORg inh | Gal4-VP16 FLuc | B2AR arrestin
Cc1cccc(OCC(=O)NCc2ccccc2)c1 | · | 44.4% | 29.8% | -0.2%
O=C1c2ccccc2C(=O)N1OS(=O)(=O)c1ccccc1 | -32.9% | ? | 15.8µM* | -0.4%
O=C(Cn1cnc2ccccc2c1=O)c1cccs1 | -10.5%[46.1 µM] | 3.2% | -5.2% | 0.3%
CCC(Oc1ccc(Br)cc1Cl)C(=O)Nc1nnc(C2CC2)s1 (stereo not given) | · | 12.6µM* | ? | -0.8%
COc1ccc(C(=O)NC(=S)NNC(=O)c2ccco2)cc1 | · | 11.2µM* | ? | -0.6%
N=C(N)n1cccn1 | · | -5.4% | -7.9% | ·
